RGS7-Gao = RGS7-Galphao binding modulators, primary screen, biochemical, multiplexed bead flow cytometry. Guanine nucleotide-binding protein G(o) subunit alpha (Homo sapiens), P09471. actives lie on both sides. binding response (% of control), % at 10 µM. 220,000 compounds, 0.35% hits. AID 1439, 2008; in the data active = binding response below about 49% or above about 150%; inconclusive = no clear call, values can overlap the other calls; inactive = in between;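 also: fluorescent Galphao held in activated GDP-AlF4 state binding bead-coupled RGS7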
Target sequence (P09471 whole entry, looked up): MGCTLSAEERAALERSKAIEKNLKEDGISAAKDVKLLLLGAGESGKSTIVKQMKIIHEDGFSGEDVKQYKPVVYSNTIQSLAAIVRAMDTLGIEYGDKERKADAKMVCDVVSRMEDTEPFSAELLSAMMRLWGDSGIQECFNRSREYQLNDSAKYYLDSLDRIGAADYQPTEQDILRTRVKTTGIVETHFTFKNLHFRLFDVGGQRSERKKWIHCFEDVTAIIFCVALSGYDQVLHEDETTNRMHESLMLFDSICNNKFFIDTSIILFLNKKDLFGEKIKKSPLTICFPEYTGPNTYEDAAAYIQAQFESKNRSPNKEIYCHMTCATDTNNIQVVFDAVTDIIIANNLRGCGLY
Avidin bead fluor = green autofluorescence of compounds with avidin beads – biophysical, 488/530 nm, flow cytometry, artefact control, profiling panel | compound fluorescence 488/530 nm; stronger effect = higher value | fluorescence (KMESF) at 10 µM | 220,000 compounds, 0.38% hits; in the data active = fluorescence above about 47
RGS8-Gao reg = RGS8-Galphao binding modulators, primary screen, biochemical, multiplexed bead flow cytometry; 220,000 compounds, 0.34% hits; response (percent of control binding), % at 10 µM; AID 1423, 2008; Guanine nucleotide-binding protein G(o) subunit alpha (Homo sapiens), P09471; actives lie on both sides; in the data active = response below about 60% or above about 140%; inactive = in between;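 also: Galphao activated as the GDP aluminium fluoride complex binding bead-coupled RGS8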
GSH bead fluor = compound fluorescence on glutathione beads, profiling panel, artefact control, biophysical, 488/530 nm, flow cytometry; GSH beads flow cytometry, compound fluorescence 488/530 nm; stronger effect = higher value; fluorescence (KMESF) at 10 µM; 190,000 compounds, 0.25% hits; AID 1776, 2009; in the data active = fluorescence above about 89;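 also: glutathione beads carrying GST-tagged Bcl family fusion proteins plus one bare bead set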
RGS4-Gao reg = modulators of RGS4 binding to Galphao, primary screen, biochemical, multiplexed bead flow cytometry; binding response (% of control), % at 10 µM; 220,000 compounds, 0.33% hits; actives lie on both sides; in the data active = binding response below about 49% or above about 150%; inactive = in between;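 also: fluorescent Galphao activated with aluminum fluoride binding bead-coupled RGS4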
RGS16-Gao HTS = modulators of RGS16 binding to Galphao, primary screen, biochemical, human proteins, multiplexed bead flow cytometry. bead-based flow cytometry RGS16-Galphao binding, fluorescence; actives lie on both sides. binding response (% of control), % at 10 µM. 220,000 compounds, 0.38% hits. AID 1441, 2008; call rule not given here;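 also: Galphao activated by GDP with aluminum fluoride before binding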
Target sequence (O15492 whole entry, looked up): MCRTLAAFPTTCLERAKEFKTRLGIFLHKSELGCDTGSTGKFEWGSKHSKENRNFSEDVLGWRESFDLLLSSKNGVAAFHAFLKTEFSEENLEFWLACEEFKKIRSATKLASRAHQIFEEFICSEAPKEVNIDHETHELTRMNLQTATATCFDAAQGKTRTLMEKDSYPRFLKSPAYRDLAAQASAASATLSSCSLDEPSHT
Target sequence (P09471 whole entry, looked up): as the sequence (P09471 whole entry, looked up) above
Large screens that a line does not name were inactive. Most compounds without a hit are left out; they make up all but 1.2% or so of the library.

Cc1ccc(C)c(S(=O)(=O)Nc2ccccc2C(=O)Nc2cc(C)on2)c1	none
COc1cc(CN2CCN(c3cccc(C)c3C)CC2)cc(Br)c1O	GSH bead fluor 272
S=C1COC(c2ccccc2)N1c1ccccc1 (configuration not stated)	GSH bead fluor 142
CCCc1nccn1S(=O)(=O)c1cc(OC)ccc1OC	GSH bead fluor 249
O=C(COC(=O)c1cc(S(=O)(=O)N2CCc3ccccc3C2)ccc1Cl)NCc1ccco1	none
O=C(CN1CCOCC1)n1c2ccccc2c2ccccc21	GSH bead fluor 256
COc1cc(C(=O)N2CCN(C(=O)CC(C)C)CC2)cc(OC)c1OC	Avidin bead fluor 120
CC(C)=CCN1CCN(Cc2nc(-c3ccccc3)cs2)CC1CCO (configuration not stated)	none
O=C(CN(C(=O)CCC(=O)Nc1nccs1)c1cccc(F)c1)NCC1CCCO1 (configuration not stated)	Avidin bead fluor 59
CCn1nnc(NC(=O)c2cccnc2Cl)n1	GSH bead fluor 259
CCN(CC)S(=O)(=O)c1csc(C(=O)OCC(=O)c2ccccc2)c1	GSH bead fluor 104
O=c1c2ccccc2c2ccccc2c(=O)n1CC1CCCO1 (configuration not stated)	GSH bead fluor 252
CCN1C(=O)S/C(=C/c2cn(C)c3ccccc23)C1=O	none
COc1ccc(CNC(=S)Nc2ccccc2-c2ccccc2)cc1	RGS7-Gao inconclusive
Cc1cc2c(cc1C)-c1nnc(-c3ccc4ccccc4n3)n1C(C)(C)C2	none
O=C1CSc2ccc(C(=O)NCC(c3ccco3)N3CCCCC3)cc2N1 (configuration not stated)	Avidin bead fluor 50
C/C(=N/NC(=O)CCC(=O)Nc1cccc(Cl)c1)c1ccc(C)cc1	none
Cc1ccccc1NC(=O)C1CCCN1C(=O)NC1CCCCC1 (configuration not stated)	GSH bead fluor 263
O[C@@H]1C2CCCC1[C@]1(O)CCCCC1C2 (some centres not stated)	none
CCCNC(=O)COC(=O)/C(C#N)=C/c1cc(C)n(CCC)c1C	none
CNC(=S)N1N=C(c2ccc(Br)cc2)CC1c1ccc(N(C)C)cc1 (configuration not stated)	RGS7-Gao inconclusive
COc1ccccc1NC(=O)CCN1CCN(Cc2ccccc2)CC1	none
COc1ccccc1NC(=O)Cc1cccs1	none
COC(=O)c1ccccc1NC(=O)CSc1nc(O)cc(=O)n1C1CCCC1	Avidin bead fluor 54
Cc1ccc(NC(CC(=O)c2ccccc2)C(=O)O)cc1Cl (configuration not stated)	RGS7-Gao inconclusive (no result: GSH bead fluor)
CCOC(=O)c1c(C)[nH]c(C(=O)Cn2nnc(-c3ccccc3Cl)n2)c1C	none
CC1=C(C(=O)OC(C)(C)C)C(c2cccs2)NC(=O)N1 (configuration not stated)	none
Cc1noc(C)c1CSc1nc2ccccc2n1C	GSH bead fluor 240
COC(=O)COc1ccc(S(=O)(=O)Nc2ccccc2C(=O)OC)cc1	Avidin bead fluor 63
CCOc1ccc2nc(NCCNC(=O)C(C)C)c(C)cc2c1	Avidin bead fluor 61
Cc1c([N+](=O)[O-])cc(C(=O)Oc2cccc(C(=S)N3CCOCC3)c2)cc1[N+](=O)[O-]	none
Cc1ccc(CC23CN4CCN(CC(C4)C2O)C3)c(C)c1 (configuration not stated)	Avidin bead fluor 69
CCOC(=O)c1cc(-c2ccc(OC)cc2)nc2c1c(C)nn2CCC#N	Avidin bead fluor 56
Fc1ccc(-c2csc(N3CCOCC3)n2)cc1	RGS7-Gao inconclusive (no result: GSH bead fluor)
Cc1cccc2sc(NC(=O)C3CCCO3)nc12 (configuration not stated)	none
CCCc1cc(=O)[nH]c(SCC(=O)Nc2ccc(OC(F)F)cc2)n1	GSH bead fluor 260
Cc1onc(-c2ccccc2)c1C(=O)OCC(=O)Nc1ccc2c(c1)OCO2	none
COc1ccc(-n2c(SCC(=O)Nc3cc(C)on3)nc3ccccc3c2=O)cc1Cl	RGS7-Gao inconclusive
CCCCOC(=O)C1[C@H]2C(=O)N(c3ccccc3CC)C[C@]23C=C[C@H]1O3 (some centres not stated)	none
O=C(CC1NCCN(Cc2ccccc2)C1=O)Nc1ccccc1 (configuration not stated)	RGS7-Gao inconclusive (no result: GSH bead fluor)
CCOc1ccc(N2C(=O)CC(Sc3nc(C)cc(C)n3)C2=O)cc1 (configuration not stated)	none
COc1ccc(C2C(C(=O)NC(C)C)c3ccccc3C(=O)N2C)cc1OC (configuration not stated)	Avidin bead fluor 54
COc1ccc(/C=C/C(=O)Nc2nonc2NC(C)=O)cc1	none
COc1cc(OC)c(NC(=S)NCc2ccccc2)cc1Cl	none
O=C(NNS(=O)(=O)c1ccc2ccccc2c1)NC1CCCCC1	none
Cn1ncc(Cl)c1C(=O)Nc1sc2c(c1C(N)=O)CCC2	GSH bead fluor 99
Cc1ccc(C(=O)O)cc1NC(=O)c1cccs1	GSH bead fluor 95
COc1ccccc1NC(=O)CCN1CCCCCC1	RGS7-Gao 0.6, RGS8-Gao reg 4.6, RGS4-Gao reg 3.0, RGS16-Gao HTS -2.5
CCn1c(SCC(=O)C(C)(C)C)nnc1-c1cnccn1	GSH bead fluor 95
COc1ccc(Nc2nc(N)c([N+](=O)[O-])c(NCc3ccccc3)n2)cc1	RGS7-Gao inconclusive, Avidin bead fluor 56 (no result: GSH bead fluor)
CCOc1ccccc1C(=O)N[C@H](C(=O)OCc1cc([N+](=O)[O-])cc2c1OCOC2)C(C)C	none
Cc1ccc(S(=O)(=O)N2CCC(C(=O)N[C@H](C(=O)NC3CCS(=O)(=O)C3)C(C)C)CC2)cc1 (some centres not stated)	none
C=CCN=C1S/C(=C\c2ccc(Cl)cc2)C(=O)N1CC=C	RGS7-Gao inconclusive, Avidin bead fluor 49 (no result: GSH bead fluor)
O=C(NC1CCCc2ccccc21)c1cccnc1 (configuration not stated)	GSH bead fluor 256
CC1(c2cccc3ccccc23)NC(=O)N(CC(=O)NC2CCS(=O)(=O)C2)C1=O (configuration not stated)	none
CC(C)C(NC(=O)c1ccc(C(C)(C)C)cc1)C(=O)NCC(c1ccccc1)N(C)C (configuration not stated)	RGS7-Gao inconclusive (no result: GSH bead fluor)
O=C(Nc1cccnc1)c1ccc(Cl)c(S(=O)(=O)N2CCc3ccccc32)c1	Avidin bead fluor 62
CCOC(=O)C(C)n1cnc2c(nnn2Cc2ccc(C)cc2)c1=O (configuration not stated)	Avidin bead fluor 49
Cn1ccc(NC(=O)Nc2cccc([N+](=O)[O-])c2)n1	none
CCOC(=O)N1CCC(NC(=O)c2ccc(CNS(=O)(=O)c3ccc(F)cc3)cc2)CC1	Avidin bead fluor 61
COC(=O)c1cc(OC)c(OC)c(OC)c1N	GSH bead fluor 259
CCOc1ccc2nc(NC(=O)c3ccoc3C)sc2c1	Avidin bead fluor 56
Cn1c(=S)n(C)c2ccccc21	Avidin bead fluor 84
CCOc1ccc(N2C(=O)CC(SCCN)C2=O)cc1 (configuration not stated)	GSH bead fluor 267
CCOC(=O)c1cnn(-c2ccc(C)cc2)c1N	GSH bead fluor 255

Screens as filed in PubChem BioAssay.
